Test results taken from PubChem BioAssay AID720724 (Broad Institute, 2013).
Potency and affinity values are given separately. The source made the active and inactive calls.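 Rule for the calls: active = signal falls with a fitted half-maximal dose at most twice the top dose, in every run; inconclusive = steady partial drop, poor fit, or runs disagree; inactive = flat, rising or too weak in every run.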

test: EF1alpha-driven Renilla reporter with control 3'UTR suppression – Clone20-Shn3RL cells, dual-Glo, cherry-pick, set 2, counter-screen for Shn3 3'UTR targeting project, dose response (AID 720724); details: renilla luciferase luminescence, 24 h; series mostly up to 35 µM

Row | SMILES | outcome
1 | COc1ccccc1NC(=O)Cn1cc(C(=O)C2CC2)c2ccccc21 | inactive
2 | Cn1c(=O)c2c(nc(NCc3ccco3)n2CCc2ccccc2)n(C)c1=O | inactive
3 | Cc1ccc(-c2cn3cc(C)ccc3n2)cc1 | inactive
4 | CCCn1c(C)cc(C(=O)CN2C(=O)c3ccccc3S2(=O)=O)c1C | inactive
5 | c1ccc(-c2noc(-c3ccc4ccccc4c3)n2)nc1 | inactive
6 | O=C(c1n[nH]c(=O)c2ccccc12)N1CCN(C2c3ccccc3-c3ccccc32)CC1 | inactive
7 | O=C(O)c1cccc(COc2ccccc2Cl)c1 | inactive
8 | COc1cc(NC(=O)c2cccc3c(-c4cccnc4)coc23)cc(OC)c1OC | inactive
9 | Cc1ccccc1OCCOC(=O)c1cc(S(=O)(=O)N2CCCCC2)ccc1N1CCOCC1 | inactive
10 | COc1ccccc1NS(=O)(=O)c1cc(NC(=O)c2ccc(Cl)nc2)ccc1Cl | inactive
11 | CC(Oc1ccc(F)cc1)C(=O)N(CCC1=CCCCC1)c1c(N)n(Cc2ccccc2)c(=O)[nH]c1=O (centres undefined) | inactive
12 | Cc1nc(SCC(=O)Nc2nc3ccccc3s2)c(C#N)c(C)c1C | inactive
13 | Cc1ccc(-c2nc3ncccc3o2)cc1NC(=O)c1sc2ccccc2c1Cl | inactive
14 | O=C(NCCc1ccccc1)c1ccc2c(c1)OCCCO2 | inactive
15 | COc1cccc(-n2c(C)nc3c(cnn3-c3ccc(Cl)cc3)c2=O)c1 | inactive
16 | O=C(Nc1ccc(Cl)cc1)c1cc(S(=O)(=O)N2CCOCC2)cs1 | inactive
17 | CCCCOCCCNc1ncnc2c1[nH]c1ccccc12 | inactive

Row | SMILES | outcome
18 | COc1ccc(C(=O)Nc2nc3ccccc3s2)c(OC)c1 | inactive
19 | O=C(NCCc1ccccc1)c1ccc2c(c1)OCCO2 | inactive
20 | CCOC(=O)C1CCCN(S(=O)(=O)c2ccc(S(=O)(=O)N3CCCC3)cc2)C1 (centres undefined) | inactive
21 | CCN(CC)S(=O)(=O)c1ccc(S(=O)(=O)Nc2c(C)nn(C)c2C)cc1 | inactive
22 | OCCCNc1nccc(-c2cc(Nc3cccc(Cl)c3)ncn2)n1 | inactive
23 | CC(C)(C)C(=O)Nc1cc2nn(-c3ccccc3)nc2cc1Cl | inactive
24 | Cn1nc(CC(=O)Nc2ccc3c(c2)OCCO3)c2ccccc2c1=O | inactive
25 | Cc1cccc(NS(=O)(=O)c2ccc(C3CCCCC3)cc2)c1 | inactive
26 | Cc1cc(C(=O)COC(=O)c2ccccc2O)c(C)n1Cc1cccs1 | inactive
27 | O=C(c1cc(COc2ccc3ncccc3c2)on1)N1CCCCCC1 | inactive
28 | CCN(CC)Cc1c(O)ccc2c1O/C(=C\C=C\c1ccccc1)C2=O | inactive
29 | Cc1ccc(CNC(=O)c2cc3c(C)nc4ccccc4c3o2)cc1 | inactive
30 | CCCCN1CC(COCc2ccccc2)Oc2cccc(Oc3ccc(C(C)C)cc3)c2S1(=O)=O (centres undefined) | inactive
31 | Cc1cc(S(=O)(=O)NCc2ccncc2)c(C)cc1Br | inactive
32 | O=C(CSc1nnc(-c2cccnc2)s1)Nc1ccnc2ccccc12 | inactive
33 | COc1ccccc1N1CCN(c2ncc(C(=O)N3CCN(c4cccc(Cl)c4)CC3)c3ccccc23)CC1 | inactive
34 | CC(C)CCOc1cccc(OCC(=O)Nc2ccncc2)c1 | inactive
